Bioassay records as filed in PubChem.
This is a sample that favours compounds with a hit; in the whole collection about 2.4% have one here.
D2 ag-1 = D2 dopamine receptor (human) agonism. hit rate 0.53% among 340,000. activation, % at 2 µM. HEK293 T-REx D2 cells, calcium flux agonist mode;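 active = activation over 3 SD above normal in the single-dose calcium agonist read, cut at about 30% in these data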
Target sequence (P14416 whole entry, looked up): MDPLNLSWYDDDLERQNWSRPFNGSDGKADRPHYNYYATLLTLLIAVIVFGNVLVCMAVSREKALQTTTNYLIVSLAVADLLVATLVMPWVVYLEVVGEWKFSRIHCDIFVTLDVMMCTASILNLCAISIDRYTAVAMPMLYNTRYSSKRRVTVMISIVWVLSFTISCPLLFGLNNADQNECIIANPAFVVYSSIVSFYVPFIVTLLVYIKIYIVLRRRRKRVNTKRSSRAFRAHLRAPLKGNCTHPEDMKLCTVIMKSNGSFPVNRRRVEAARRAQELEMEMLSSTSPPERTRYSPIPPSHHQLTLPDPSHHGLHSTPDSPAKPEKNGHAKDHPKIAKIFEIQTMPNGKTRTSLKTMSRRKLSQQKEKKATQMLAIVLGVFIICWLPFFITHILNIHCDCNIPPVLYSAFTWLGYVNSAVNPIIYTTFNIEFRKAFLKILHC
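Agonism scored from kinetic calcium signal (1 read/sec, 180 s) following compound pin transfer, after a 10 s baseline. Cells: HEK293 Trex line expressing inducible D2 receptor coupled to calcium, dye-loaded after overnight culture at 30 C.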
D2 antag = antagonists of human D2 dopamine receptor; P14416; AID 485344; hit rate 2% among 340,000; HEK293 TREx D2 cells, calcium flux, dopamine EC80; inhibition, % at 10 µM; in the data active = inhibition above about 30%; inactive = below that, where a call was filed
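Antagonism is scored as inhibition of an EC80 dopamine-evoked calcium signal in a force-coupled, tetracycline-inducible HEK293 T-REx D2 line, with compound present 180 s before agonist.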
D2 ag-2 = agonists of human D2 dopamine receptor (beta-arrestin) | P14416 | DiscoveRx PathHunter D2 beta-arrestin, luminescence, 90 min; 100% = 57 uM dopamine signal | activation, % (test concentration not listed) | hit rate 0.084% among 360,000 | AID 624465; in the data active = activation above about 40%; inconclusive = between about 15% and that limit
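DiscoveRx PathHunter D2 beta-arrestin cells (2,100/well) attached overnight, then compound-stimulated 90 min at 37 C in HBSS/10 mM HEPES/0.1% Tween-20 buffer; beta-galactosidase complementation read by luminescence after 1 h at ambient temperature. Dopamine 57 uM final (EC100) as control.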
D2 PAM-1 = potentiates the human D2 dopamine receptor allosterically; potentiation, % (concentration not given with the values); P14416; DiscoveRx D2 beta-arrestin cells, luminescence, 90 min; 100% = 57 uM dopamine signal; hit rate 0.23% among 360,000; AID 624464; in the data active = potentiation above about 50%; inconclusive = mostly about 30% to 49%
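PathHunter beta-arrestin assay in DiscoveRx D2 cells. Compounds were added with an EC20 of dopamine (50 nM final) for 90 min at 37 deg C. Luminescence was read 1 h after detection reagent, with 57 uM dopamine as the EC100 control.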
D2 PAM-2 = D2 dopamine receptor (human) potentiation | P14416 | HEK293 T-REx D2, calcium flux, EC20 dopamine potentiation | potentiation, % at 10 µM | hit rate 0.34% among 340,000 | AID 485347;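 active = potentiation over 3 SD above the plate norm, cut at about 30% in these data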
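Potentiation of an EC20 dopamine calcium response is measured in a force-coupled, tetracycline-inducible Hek293 Trex D2 line. Compound-only kinetic reads over 180 s flag agonists before dopamine addition.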
D3 ag = D3 receptor agonism confirmed, beta-arrestin readout; shares compounds with D2 ag-1; DiscoveRx D3 beta-arrestin cells, luminescence, 90 min; Potency, µM (highest dose often 76.9 µM), usual class: activators; hit rate 4% among 2,300; AID 720506; also: nearly all actives have a fitted effect of over 70% in size
D2 ag-3 = D2 receptor agonism, beta-arrestin counterscreen; hit rate 5.9% among 2,300; AID 720507; DiscoveRx PathHunter D2 beta-arrestin, luminescence, 90 min; response scale: percent relative to full dopamine signal; shares compounds with D2 ag-1; Potency, µM (top dose mostly 76.9 µM), actives largely listed as activators; also: nearly all actives have a fitted effect of over 70% in size
A number is an active result; – = inactive; ? = inconclusive; · = no result given. Unless noted, calls follow the shape of the dose curve; as a rule, active = well fitted activation curve with a large enough effect; inconclusive = small, poorly fitted or top-dose-only effect; inactive = flat fitted curve, though single readings scatter.

SMILES	D2 ag-1	D2 antag	D2 ag-2	D2 PAM-1	D2 PAM-2	D3 ag	D2 ag-3
O=C(NCCCN1CCCCC1)c1ccc2c(c1)NC(=O)c1ccccc1S2	–	–	–	–	–	·	·
COc1cc(NC(=O)CCn2nc(C)c(S(=O)(=O)N3CCCCC3)c2C)cc(OC)c1OC	–	·	·	·	–	·	·
COc1ccccc1NC(=O)CCNS(=O)(=O)c1ccc2c(c1)CCCC(=O)N2	–	·	·	·	–	·	·
Cc1ccc(CN2CCN(C(=O)c3ccco3)CC2)cc1	66.1	82.5	69.8	55.5	–	?	4.47µM
CCN(CC)S(=O)(=O)c1cccc(S(=O)(=O)N2CCCCC2)c1	36.4	–	–	–	–	–	–
Cc1c(C)n(C)c2ccc(C(=O)NCCCN3CCN(c4ccccc4F)CC3)cc12	66.7	98.3	–	–	–	–	–
C/C(=N\NC(=O)c1nnn(-c2nonc2N)c1-c1ccc2c(c1)OCO2)c1ccc(C)cc1	–	–	–	–	–	–	–
CCCS(=O)(=O)N1CC(=O)N(c2ccccc2F)C(C)(C(=O)NC2CCCCCC2)C1 (configuration not stated)	–	·	·	·	–	·	·
Cc1cccc(N(CC(=O)NC2CCCC2)C(=O)CS(=O)CC(=O)Nc2ccc3c(c2)OCO3)c1C (configuration not stated)	–	–	–	–	–	·	·
CCN1CCN(c2ncnc3scc(-c4ccc(C)cc4)c23)CC1	70.1	67.6	109.8	?	–	–	2.82µM
CC(CCC(=O)O)C1CCC2C3CCC4C[C@H](O)CCC4(C)C3CC(=O)C12C (some centres not stated)	52	–	–	–	–	–	–
COc1ccc(CC(=O)NCc2nc3cccnc3n2Cc2ccc(C)cc2)cc1OC	–	·	·	·	–	·	·
COCCNCCCOc1ccc(Cl)cc1Br	–	–	–	–	–	·	·
CC(=O)Nc1ccc(S(=O)(=O)NCc2cccn2Cc2cccc(C)c2)cc1	–	·	·	·	–	·	·
COc1ccccc1N(C)S(=O)(=O)c1ccc(Cl)c(C(=O)NC2=NCCS2)c1	–	–	–	–	–	·	·
CCOc1ccc(S(=O)(=O)N2CCCCC2)c(C)c1C	–	–	–	–	–	–	–
COc1ccc(NC(=O)CCCn2nc(C)c3sc4ccccc4c3c2=O)cc1	–	·	·	·	–	·	·
COc1ccc(Nc2sc(C(=O)c3ccc(Cl)cc3)c(N)c2C(=O)Nc2ccccc2OC)cc1	–	–	–	–	–	–	–
Cc1cccc(NC(=O)NCCN2CCN(c3ccccc3)CC2)c1C	57	57	–	–	–	–	–
CCn1c2ccccc2c2cc(CN3CCN(C(=O)c4ccco4)CC3)ccc21	–	–	–	–	–	?	–
COc1cc(OC)cc(C(=O)N2CCN(C3CCCCC3)CC2)c1	–	–	–	–	–	·	·
C[C@H](CCC(=O)O)[C@H]1CC[C@H]2[C@@H]3CC[C@@H]4C[C@H](O)CC[C@]4(C)[C@H]3CC[C@]12C	–	–	–	–	–	·	·
Cc1ccc(N2CC(NC(=O)c3ccc(S(=O)(=O)N4CCCC4)cc3)CC2=O)cc1C (configuration not stated)	–	·	·	·	–	·	·
COc1ccc(C2OC(=O)CC2C(=O)NCc2ccc(F)cc2)cc1OC (configuration not stated)	–	–	–	–	–	–	–
COc1cc(-c2nnc(-c3cc(OC)c(OC)c(OC)c3)o2)cc(OC)c1OC	·	–	–	–	–	·	·
SMILES	D2 ag-1	D2 antag	D2 ag-2	D2 PAM-1	D2 PAM-2	D3 ag	D2 ag-3
COc1cccc(NC(=O)CN(C)C(=O)c2csc3c2CCCC3)c1	·	·	–	–	·	–	–
COC(=O)c1[nH]c2cccc(C)c2c1NC(=O)CN1CCN(C(=O)c2ccco2)CC1	–	–	–	–	–	·	·
CCCCCOc1ccc(Br)cc1/C(C)=N/NC1=NCCN1	–	–	–	–	–	·	·
COC(=O)C1CCN(Cc2ccc(OCCCN3CCN(c4ccc([N+](=O)[O-])cc4)CC3)cc2)CC1	54	75	–	–	–	–	–
COc1ccc(S(=O)(=O)n2nc(-c3cc(OC)c(OC)c(OC)c3)cc2N)cc1OC	–	–	–	–	–	·	·
CN(C)S(=O)(=O)c1cccc(NC(=O)CNc2cccc(S(=O)(=O)N3CCCCC3)c2)c1	·	·	–	–	·	·	·
CCC(=O)N(CCC1(C(C)C)CCOC(C)(C)C1)Cc1ccco1 (configuration not stated)	–	–	–	–	–	·	·
O=C(CN1CCN(c2ccc(O)cc2)CC1)Nc1cc(S(=O)(=O)N2CCCC2)ccc1Cl	53.9	43.9	–	–	–	39.8µM	?
CCc1ccc(-n2c(=O)c3ccc(C(=O)NCCc4ccccc4)cc3n(Cc3ccccc3C#N)c2=O)cc1	–	·	·	·	–	·	·
CCN(c1ccccc1)S(=O)(=O)c1ccc(Cl)c(NC(=O)CN2CCCCCC2)c1	–	–	–	–	–	·	·
COC(=O)C1=CN(Cc2ccc(C)cc2)C=C(C(=O)OC)C1c1cc(OC)c(OC)c(OC)c1	–	–	–	–	–	·	·
Cc1ccccc1CN1CCN(C(=O)c2ccco2)CC1	80.7	69.7	47.4	–	–	?	20µM
Cn1c(C(=O)NCCN2CCN(c3ccccc3F)CC2)cc2c(=O)n(C)c3ccccc3c21	54.3	95.5	–	–	–	–	–
Cc1cc(N/N=C/c2ccccc2[N+](=O)[O-])nc(-n2nc(C)cc2C)n1	34.2	–	–	–	–	–	–
Cc1ccc(C(C)C)c(OCCCNCc2cccnc2)c1	–	–	–	–	–	·	·
O=C(Cc1noc2ccccc12)NNC(=S)Nc1ccccc1	·	·	–	–	·	·	·
COc1cc(/C=N/NC(=O)CCN2CCN(c3ccccc3)CC2)cc(OC)c1OC	–	–	–	–	–	–	–
COc1ccc(OC)c(NC(=O)c2oc3c(c2C)-c2nn(Cc4ccc(Cl)cc4)cc2CC3)c1	–	·	·	·	–	·	·
Cc1cccc(NC(=O)c2ccc3snnc3c2)c1C	–	·	·	·	–	·	·
O=C(NCCN1CCN(c2ccccc2)CC1)Nc1cccc(Cl)c1	75	73	?	–	–	?	–
CCOC(=O)C1CCN(CC(O)COc2ccc(C(=O)CC)cc2)CC1 (configuration not stated)	79.0	55.6	?	–	–	–	?
Cc1cc(C)n2c(Nc3cccc(C(F)(F)F)c3)c(-c3ccsc3)nc2n1	–	·	·	·	–	·	·
COc1ccccc1N1CCN(CCCCOc2ccc(C)cc2C)CC1	62	82	–	–	–	–	–
CN1CCN(C(=S)c2ccc(-c3cccc([N+](=O)[O-])c3)o2)CC1	–	–	–	–	–	·	·
